{"source": "PubChem BioAssay (Tox21)", "key": {"[1]": {"assay": "cAMP Responsive Elements (CRE) small molecule antagonists, cell-based qHTS assay: qHTS cell viability counter screen (AID 2060913); further: nearly all actives have a fitted effect of over 40% in size", "procedure,_shortened": "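CRE-bla HEK293T cells (2,000/well, 18 h) given compound plus NKH477 0.25 uM final for 3 h at 37C; viability counter-screen by CellTiter-Glo luminescence in same wells after 30 min.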"}, "[2]": {"assay": "cAMP Responsive Elements (CRE) small molecule agonists, cell-based qHTS assay: qHTS cell viability counter screen (AID 2060914); further: nearly all actives have a fitted effect of over 50% in size", "procedure,_shortened": "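HEK 293T CRE-bla; DMEM + 10% dialyzed FBS, 25 mM HEPES; 18 h pre-incubation; compound 3 h, 37 °C/5% CO2; CellTiter-Glo added after reporter read; luminescence after 30 min RT.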"}}, "note": "Several values for one entry are separate records, joined by “and”; a condition that tells them apart may be missing. Equal values may be shown once. Records with an inconclusive call do not appear. Where a call stands in place of a potency, no number is given. A number with no mark means an inactive call. Activity calls are given as the source filed them. The call rests on the fitted dose curve; in most records, active means well fitted cell-killing curve with a large enough effect in the repeat runs; inconclusive means weak or mixed curves, or effect the other way; inactive means flat fitted curve, though single readings scatter. Potency means the concentration at half of the fitted maximal effect.", "data": [{"smiles": "CCN(C)N=O", "values": [{"measurement": "Potency", "setting": "[1]", "value": "inactive"}, {"measurement": "Potency", "setting": "[2]", "value": "inactive"}]}, {"smiles": "CCCCCCC(=O)CCCCCC/C=C/C[C@@H](O)[C@H](O)[C@@](N)(CO)C(=O)O", "values": [{"measurement": "viability change, negative = cytotoxic", "setting": "[1]", "value": "2.93% [at 18.9 µM]"}, {"measurement": "activity change, negative = cytotoxicity", "setting": "[2]", "value": "-1.02% [at 18.9 µM]"}]}, {"smiles": "Cl[C@H]1OCCO[C@@H]1Cl", "values": [{"measurement": "Potency", "setting": "[1]", "value": "inactive"}, {"measurement": "Potency", "setting": "[2]", "value": "inactive"}]}, {"smiles": "CN", "values": [{"measurement": "Potency", "setting": "[1]", "value": "inactive"}, {"measurement": "Potency", "setting": "[2]", "value": "inactive"}]}, {"smiles": "O=C1NCN(c2ccccc2)C12CCN(CC1COc3ccccc3O1)CC2", "note": "(stereo unspecified)", "values": [{"measurement": "Potency", "setting": "[1]", "value": "inactive"}, {"measurement": "Potency", "setting": "[2]", "value": "inactive"}]}, {"smiles": "CCC(C)(C#N)N=NC(C)(C#N)CC", "note": "(stereo unspecified)", "values": [{"measurement": "Potency", "setting": "[1]", "value": "inactive"}, {"measurement": "Potency", "setting": "[2]", "value": "inactive"}]}, {"smiles": "CCSCc1ccccc1OC(=O)NC", "values": [{"measurement": "Potency", "setting": "[1]", "value": "inactive"}, {"measurement": "Potency", "setting": "[2]", "value": "inactive"}]}, {"smiles": "CCOP(=O)(Sc1ccccc1)Sc1ccccc1", "values": [{"measurement": "Potency", "setting": "[1]", "value": "inactive"}, {"measurement": "Potency", "setting": "[2]", "value": "inactive"}]}, {"smiles": "Nc1cc(Cl)ccc1O", "values": [{"measurement": "Potency", "setting": "[1]", "value": "inactive"}, {"measurement": "Potency", "setting": "[2]", "value": "inactive"}]}, {"smiles": "CCc1cc(C)cc(CC)c1-c1c(OC(=O)C(C)(C)C)n2n(c1=O)CCOCC2", "values": [{"measurement": "Potency", "setting": "[1]", "value": "inactive"}, {"measurement": "Potency", "setting": "[2]", "value": "inactive"}]}, {"smiles": "CCc1ccc(C2CCNCC2)cc1", "values": [{"measurement": "Potency", "setting": "[1]", "value": "inactive"}, {"measurement": "Potency", "setting": "[2]", "value": "inactive"}]}, {"smiles": "CCC(Cl)CCl", "note": "(stereo unspecified)", "values": [{"measurement": "Potency", "setting": "[1]", "value": "inactive"}, {"measurement": "Potency", "setting": "[2]", "value": "inactive"}]}, {"smiles": "CC(=O)[O-].CC(=O)[O-].O.O.[Cd+2]", "values": [{"measurement": "Potency", "setting": "[1]", "value": "53.7 µM (active)"}, {"measurement": "Potency", "setting": "[2]", "value": "inactive"}]}, {"smiles": "CCNc1nc(NCC)nc(SC)n1", "values": [{"measurement": "Potency", "setting": "[1]", "value": "inactive"}, {"measurement": "Potency", "setting": "[2]", "value": "inactive"}]}, {"smiles": "O=C1Nc2ccc(Cl)cc2C(c2ccccc2)=NC1O", "note": "(stereo unspecified)", "values": [{"measurement": "Potency", "setting": "[1]", "value": "inactive"}, {"measurement": "Potency", "setting": "[2]", "value": "inactive"}]}, {"smiles": "CC(Cl)CN(C)C", "note": "(stereo unspecified)", "values": [{"measurement": "Potency", "setting": "[1]", "value": "inactive"}, {"measurement": "Potency", "setting": "[2]", "value": "inactive"}]}, {"smiles": "CC(=O)/C=C/c1ccccc1", "values": [{"measurement": "Potency", "setting": "[1]", "value": "inactive"}, {"measurement": "Potency", "setting": "[2]", "value": "inactive"}]}, {"smiles": "CC1CN1", "note": "(stereo unspecified)", "values": [{"measurement": "Potency", "setting": "[1]", "value": "inactive"}, {"measurement": "Potency", "setting": "[2]", "value": "inactive"}]}, {"smiles": "Cc1cccc(N)c1", "values": [{"measurement": "Potency", "setting": "[1]", "value": "inactive"}, {"measurement": "Potency", "setting": "[2]", "value": "inactive"}]}, {"smiles": "CCOC(=O)N(C)C(=O)CSP(=S)(OCC)OCC", "values": [{"measurement": "Potency", "setting": "[1]", "value": "inactive"}, {"measurement": "Potency", "setting": "[2]", "value": "inactive"}]}, {"smiles": "[Cl-].[Cl-].[Hg+2]", "values": [{"measurement": "Potency", "setting": "[1]", "value": "19.2 µM (active) and 8.63 µM (active)"}, {"measurement": "Potency", "setting": "[2]", "value": "21.6 µM (active) and 12.2 µM (active)"}]}, {"smiles": "CCCCOP(=O)(O)OCCCC", "values": [{"measurement": "Potency", "setting": "[1]", "value": "inactive"}, {"measurement": "Potency", "setting": "[2]", "value": "inactive"}]}, {"smiles": "CNC(=O)Oc1ccccc1OC(C)C", "values": [{"measurement": "Potency", "setting": "[1]", "value": "inactive"}, {"measurement": "Potency", "setting": "[2]", "value": "inactive"}]}, {"smiles": "CCCCCCCCCl", "values": [{"measurement": "Potency", "setting": "[1]", "value": "inactive"}, {"measurement": "Potency", "setting": "[2]", "value": "inactive"}]}, {"smiles": "O=C(Cl)c1ccccc1", "values": [{"measurement": "Potency", "setting": "[1]", "value": "inactive"}, {"measurement": "Potency", "setting": "[2]", "value": "inactive"}]}, {"smiles": "CC(=O)C(Cl)Cl", "values": [{"measurement": "Potency", "setting": "[1]", "value": "inactive"}, {"measurement": "Potency", "setting": "[2]", "value": "inactive"}]}, {"smiles": "c1ccc(OP(Oc2ccccc2)Oc2ccccc2)cc1", "values": [{"measurement": "Potency", "setting": "[1]", "value": "inactive"}, {"measurement": "Potency", "setting": "[2]", "value": "inactive"}]}, {"smiles": "C[N+]1(CCC(C(N)=O)(c2ccccc2)c2ccccc2)CCCCC1", "values": [{"measurement": "Potency", "setting": "[1]", "value": "inactive"}, {"measurement": "Potency", "setting": "[2]", "value": "inactive"}]}]}
